# “And” between values parts separate entries of the source, which are not always exact repeats. Identical values can stand only once. In all, about 16,000 compounds went through this assay and about 5,100 (32%) were called active. Roughly 25% stayed inconclusive and do not appear here. The list shows a part of the results. Unmarked numbers belong to inactive results. Calls follow the shape of the dose curve; as a rule, active = well fitted curve in the direction sought with a large enough effect; inconclusive = small, poorly fitted or top-dose-only effect, or effect the other way; inactive = no such curve, though single readings can be large or run the other way.
# Target: Cytochrome P450 3A4 (Homo sapiens) (UniProt P08684)
# Sequence (P08684 whole entry, looked up): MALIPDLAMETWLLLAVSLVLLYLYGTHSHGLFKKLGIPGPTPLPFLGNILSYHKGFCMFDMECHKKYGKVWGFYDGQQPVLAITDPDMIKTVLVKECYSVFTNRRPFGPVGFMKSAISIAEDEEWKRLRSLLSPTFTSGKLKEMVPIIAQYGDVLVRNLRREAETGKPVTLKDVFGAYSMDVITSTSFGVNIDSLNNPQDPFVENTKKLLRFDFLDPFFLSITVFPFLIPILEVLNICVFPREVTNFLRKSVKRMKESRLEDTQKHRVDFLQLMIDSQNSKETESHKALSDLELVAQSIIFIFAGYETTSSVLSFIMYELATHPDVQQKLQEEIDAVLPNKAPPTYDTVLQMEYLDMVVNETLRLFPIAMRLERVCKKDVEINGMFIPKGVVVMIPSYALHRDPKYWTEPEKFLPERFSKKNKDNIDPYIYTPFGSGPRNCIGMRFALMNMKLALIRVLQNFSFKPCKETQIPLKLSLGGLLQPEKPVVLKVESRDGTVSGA
# Assay: Cytochrome panel assay with activity outcomes
# Details: recombinant CYP, pro-luciferin dealkylation, luminescence, p450-cyp3a4; series mostly up to 57.1 µM; activity, negative = inhibition: at the top concentration
# % is scaled to controls: 0 for no effect and ±100 for the full control effect.
Compound,"activity, negative = inhibition",AC50
C/C(CC(=O)Nc1cc(Cl)ccc1Cl)=N\NC(N)=S,,14.1 µM (active)
COc1ccccc1NC(=O)CN1CCN(C2c3ccccc3-c3ccccc32)CC1,,12.6 µM (active)
O=C1N=C(N2CCOCC2)S/C1=C\C=C/c1ccccc1,-1.29%,
OCCNc1nc2ccccc2[nH]1,-4.38%,
CN(C)c1ccc(-c2cc(NCc3cccnc3)ncn2)cc1,,3.16 µM (active)
CNc1ccc(Br)cc(C(=O)/C=C/c2ccc3c(c2)OCO3)c1=O,,11.2 µM (active)
COc1ccc(OCCn2c(C)c(/C=N/n3cnnc3)c3ccccc32)cc1,,0.501 µM (active)
COc1cc(NC(=S)NC(=O)c2c(OC)cccc2OC)ccc1NC(=O)c1cccs1,,3.16 µM (active)
COc1ccccc1-c1cncnc1N1CCN(C)CC1,,2.51 µM (active)
CCOC(=O)c1c(C)n(C)c2ccc(OC(=O)c3ccco3)cc12,,15.8 µM (active)
COC(=O)CNC(=O)CN1C(=O)N(c2ccccc2)C(N(O)C(=O)Nc2ccccc2)C1(C)C (stereo unspecified),27.6%,
Oc1ccccc1C(Sc1nc2ccccc2s1)Sc1nc2ccccc2s1,-6.59% [at 11.4 µM],
CC(=O)N=c1sc(S(N)(=O)=O)nn1C,-10.1% [at 25.6 µM],
O=C(COC(=O)c1ccccc1Nc1cccc(C(F)(F)F)c1)NCc1ccco1,,22.4 µM (active)
Clc1ccc(/C=N/c2c(-c3ccc(Cl)cc3)nc3n2CCS3)cc1,-12.1% [at 2.29 µM],
Cc1cc(OCCn2cc(/C(N)=N/O)c3ccccc32)ccc1Cl,,11.2 µM (active)
O=C(O)CCCc1ccc2ccccc2c1,-5.59% [at 11.4 µM],
CCCCN1CCC(n2c(=O)[nH]c3ccccc32)CC1,-14.6%,
OC[C@@H](O)CNc1ncnc2ccccc12,3.9% [at 11.4 µM],
Clc1ccc(-c2nnc(-c3ccco3)o2)cc1,1.16% [at 11.4 µM],
COc1ccccc1CNc1nc(-c2ccccc2CN(C)C)nc2ccccc12,,12.6 µM (active)
CS(=O)(=O)Nc1cccc(-c2ccc3ncnc(N4CCOCC4)c3c2)c1,,7.94 µM (active)
CCOC(=O)c1c(C)nc2c(c1-c1ccc(OC)cc1)C(=O)CC(C)(C)C2,,10 µM (active)
Cc1cccc(Cn2ncc(Cl)c(Cl)c2=O)c1,,14.1 µM (active)

Compound,"activity, negative = inhibition",AC50
Nc1nc(SCc2ccccc2[N+](=O)[O-])c2[nH]cnc2n1,,3.16 µM (active)
COc1ccc(Oc2ncc3nc(-c4cccs4)c(=O)n(C)c3n2)cc1,,3.98 µM (active)
Cn1c(SCC(=O)c2ccc3c(c2)Cc2ccccc2-3)nnc1-c1ccccc1,,8.91 µM (active)
Cc1ccc(-c2cc(C(=O)NCc3ccco3)c3ccccc3n2)s1,,10 µM (active)
CCCCOc1ccc(CNn2c(C)nc3ccccc3c2=O)cc1,,1.58 µM (active)
CN(C)C(=O)c1ccc(-c2nccc(N(C)Cc3ccco3)n2)cc1,20.6%,
Cc1cc(OC(=O)c2ccc(Cl)cc2Cl)nc(C)n1,-8.46%,
CC1CC2=C(NC(=S)NC2c2ccc(F)cc2)/C(=C/c2ccc(F)cc2)C1 (stereo unspecified),,5.01 µM (active)
CCc1nnc(NC(=O)C2Cc3ccccc3CN2S(=O)(=O)c2ccc(C)cc2)s1 (stereo unspecified),,6.31 µM (active)
C[N+]1(CCCC[N+]2(C)CCCCCCC2)CCCCCCC1,6.39% [at 11.4 µM],
Cc1nn2c3c(cnc2c1-c1ccccc1)C(=O)CC(c1ccccc1)C3 (stereo unspecified),-7.16%,
O=C1CSC(c2ccccn2)N1c1ccc(Cl)c(Cl)c1 (stereo unspecified),11%,
COC(=O)C(C)(C(=O)OC)c1ccc([N+](=O)[O-])cn1,-3.67%,
Cc1ccc(-c2nc3ncccn3c2NC(=O)C2CC2)cc1,-7.73%,
COc1ccc(CN2CN(c3ccc(Cl)cc3)C(=O)N(n3cnnc3)C2)cc1,,14.1 µM (active)
CN1CCc2[nH]nc(-c3n[nH]c4c3CN(C)CC4)c2C1,-6.16% [at 11.4 µM],
Cc1noc(C)c1COc1cccc(C(=O)OCC(=O)N2CC(=O)Nc3ccccc32)c1,,4.47 µM (active)
O=C(O)C1=C/C(=C(/c2ccccc2)c2cc(C(=O)O)c(O)c3ccccc23)c2ccccc2C1=O,6.76% [at 11.4 µM] and -24.1% [at 11.4 µM],
COc1ccc(-n2c(=O)[nH]cc(C(=O)Nc3ccc4c(c3)OCCO4)c2=O)cc1,,14.1 µM (active)
CCOc1ncnc2c1oc1nc(CC(C)C)c3c(c12)CC(C)(C)OC3,0.556%,
CC1CN(C(=O)c2cc3c(s2)CCC3)CC(C)O1 (stereo unspecified),12.9%,
COc1ccc(-n2c(=O)c(-c3cccc(C#N)c3)nc3cnc(N4CCNCC4)nc32)cc1,-26.2%,
COC(=O)N1CCC[C@@]2(CCN(C(c3ccccc3)c3ccccc3)C2)C1,-29.5%,
COC(=O)C/C=C\[C@@H](C)[C@@H](/C=N\O[C@@H](C)c1cn([C@H]2COC[C@H]2O)nn1)NS(=O)(=O)c1ccc(C)cc1,,3.98 µM (active)

Compound,"activity, negative = inhibition",AC50
N#Cc1cccc(-c2ccc3ncnc(NC4CCNCC4)c3c2)c1,-28.7%,
O=C(/C=C/c1ccc2c(c1)OCO2)NCCSCc1cccc(Cl)c1,18.2% [at 2.29 µM],
COc1ccc(-n2ncc3c(NCC4CCCO4)ncnc32)cc1 (stereo unspecified),-18.3%,
C/C(CC(=O)Nc1cc(C)ccn1)=N\NC(=O)COc1cccc(C)c1,-15.1% [at 2.29 µM],
CN(C)c1ncc2nc(-c3ccccc3)c(=O)n(Cc3ccc(F)cc3)c2n1,-18.3%,
CN(C(=O)c1cnc(N2CCN(c3ncccn3)CC2)c2ccccc12)c1ccc(Cl)cc1,28.1% [at 11.4 µM],
CCOc1ccc(NC(=O)CCNS(=O)(=O)c2ccc3c(c2)c(=O)n(C)c(=O)n3C)cc1,,14.1 µM (active)
CCOC(=O)C1(S(=O)(=O)c2ccccc2)CCN(Cc2ccccc2)CC1,,5.01 µM (active)
Clc1ccc(-c2nnc(-c3ccccc3)c(N3CCSCC3)n2)cc1,-23.1%,
Cn1c(=O)c2c(nc(NCCNc3nc4c(c(=O)n(C)c(=O)n4C)n3C)n2C)n(C)c1=O,8.34% [at 11.4 µM],
COc1ccccc1NC(=O)C(C/C=C(\C)Cl)C(C)=O (stereo unspecified),,14.1 µM (active)
COC(=O)[C@H](C)NC(=O)[C@@H](C)CO,-19.6% [at 11.4 µM],
CN1CCN(c2nc(-c3cccc(C#N)c3)nc3ccccc23)CC1,,15.8 µM (active)
c1ccc([P+](CC[P+](c2ccccc2)(c2ccccc2)c2ccccc2)(c2ccccc2)c2ccccc2)cc1,1.54% [at 11.4 µM],
COc1ccc(CC(=S)N2CCOCC2)cc1OC,-2.8% [at 2.29 µM],
O=C(Nc1ccc2ncccc2c1)Nc1ccc2ncccc2c1,-24.8% [at 11.4 µM],
O=C(NCc1cccnc1)[C@@H]1[C@@H](C(=O)O)[C@H]2CC[C@@H]1O2,-23.9% [at 11.4 µM],
COc1ccc(O[C@H]2C=C[C@@H](c3ccccc3)O[C@H]2COC(=O)N2CCCCC2)cc1,-82.7% [at 11.4 µM],
O=C1C2Sc3[nH]c(=O)sc3C(c3ccccc3)C2C(=O)N1c1ccc(Cl)cc1 (stereo unspecified),,12.6 µM (active)
COCc1c(C(N)=O)nnn1-c1nonc1N,3.21%,
COc1ccc2[nH]cc(CCNc3ncncc3-c3ccc(C(=O)N(C)C)cc3)c2c1,,1 µM (active)
COc1cccc(Cn2c(=O)c(-c3cccs3)nc3cncnc32)c1,,5.01 µM (active)
Cn1ncc([N+](=O)[O-])c1C(=O)Nc1ccc2c(c1)OCCO2,-20.7%,
CCCCS(=O)(=O)NC1=NCN(Cc2ccco2)CN1,-13.9%,

Compound,"activity, negative = inhibition",AC50
CCn1c(N)nc2ccccc21,-22.1%,
COc1ccccc1Nc1nc(-c2sc(NC(=O)c3ccc([N+](=O)[O-])cc3)nc2C)cs1,,8.91 µM (active)
C[C@@H](c1ccccc1)N1C(=O)[C@H]2[C@H]3[C@H](O)[C@H](O)C/C(=N/OC[C@@H](O)COCc4ccco4)[C@H]3CC[C@@H]2C1=O,,3.98 µM (active)
COCCn1nc2cc(C(=O)NCc3cc(C(F)(F)F)cc(C(F)(F)F)c3)ccc2c1OC,10.6% [at 2.29 µM],
CCOc1cc(C)ccc1OCc1nnc(SCC(=O)c2cccc([N+](=O)[O-])c2)n1CC,,2.82 µM (active)
O=c1c2ccccc2nc2n1C(CSCc1cccc(C(F)(F)F)c1)CS2 (stereo unspecified),,4.47 µM (active)
COc1ccc2[nH]cc(CCNc3ncncc3-c3ccccc3C(F)(F)F)c2c1,,0.251 µM (active)
O=C(O)CCC(=O)CCC(=O)c1ccccc1,-7.58%,
CC(C)CCNC1=NCCCCC1,-3.64%,
Cc1ccc(NC(=O)/C(=C\c2ccc3c(c2)OCO3)NC(=O)c2ccco2)cc1,,2.51 µM (active)
CCc1ccccc1NC(=O)c1ccc(F)c(S(=O)(=O)N2CCC(C(N)=O)CC2)c1,,15.8 µM (active)
Nc1ncnc2nc(N3CCN(CCO)CC3)[nH]c12,-3.68% [at 11.4 µM],
COc1cc(C2C(C(=O)c3ccc(C)o3)=C(O)C(=O)N2CCc2ccccc2)ccc1O (stereo unspecified),-10.4%,
Cn1c(C(=O)O)c(CC(=O)NCc2cccnc2)c2ccccc21,17.8%,
Cc1cc(C)nc(SCCc2cccc[n+]2C)n1,-11% [at 11.4 µM],
CCNc1ncc2nc(CCc3ccccc3)c(=O)n(Cc3ccc(F)cc3)c2n1,,2.51 µM (active)
CCCOC(=O)c1ccc(NC(=O)c2cn(CC)c3nc(C)ccc3c2=O)cc1,-9.88%,
Cc1c(NCc2cc(Cl)ccc2O)c(=O)n(-c2ccccc2)n1C,,14.1 µM (active)
Cc1ccccc1OCC(O)Cn1c2ccccc2c2ccccc21 (stereo unspecified),,12.6 µM (active)
Cn1cc(C(=O)N/N=C/C(Br)=C\c2ccccc2)ccc1=O,-21.8%,
COc1ccc(-n2c(C)n[nH]c2=O)cc1OC,2.19%,
CCOc1c2ccc(C(=O)NCc3cc(C(F)(F)F)cc(C(F)(F)F)c3)cc2nn1C,,12.6 µM (active)
Fc1cc2nc(-c3ccncc3)[nH]c2cc1F,,1.41 µM (active)
O=C(CCCn1c(=S)[nH]c2cc3c(cc2c1=O)OCO3)N1CCN(c2ncccn2)CC1,,2 µM (active)
